SF-1 inh: inhibitors of human nuclear receptor SF-1 | CHO-K1 Gal4-SF-1 LBD luciferase reporter | inhibition, % at 10 µM | 0.55% of 65,000 active | AID 525;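 active = inhibition above the mean inhibition of all tested compounds plus 3 SD, cut at about 48% in these data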;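 also: 0% = SF-1 transfected cells with DMSO and 100% = mock-transfected cells lacking SF-1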
Target sequence (Q13285 whole entry, looked up, the tested form may be a part): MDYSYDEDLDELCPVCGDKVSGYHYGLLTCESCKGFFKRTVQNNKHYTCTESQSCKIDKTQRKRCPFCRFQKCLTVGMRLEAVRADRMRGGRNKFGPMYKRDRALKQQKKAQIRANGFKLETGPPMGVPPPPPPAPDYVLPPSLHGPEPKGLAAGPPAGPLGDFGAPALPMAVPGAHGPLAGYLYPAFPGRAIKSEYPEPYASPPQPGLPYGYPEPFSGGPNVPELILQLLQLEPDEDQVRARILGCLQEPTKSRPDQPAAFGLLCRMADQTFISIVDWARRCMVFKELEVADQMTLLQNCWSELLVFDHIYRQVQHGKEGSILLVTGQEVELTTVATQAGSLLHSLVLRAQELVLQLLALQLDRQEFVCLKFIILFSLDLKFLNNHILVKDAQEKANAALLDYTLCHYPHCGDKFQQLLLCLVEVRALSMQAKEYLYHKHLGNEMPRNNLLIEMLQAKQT
The depositor's hits bear a star. This excerpt belongs to a sample that is enriched for hits.

SMILES	SF-1 inh
O=C(c1ccc2c(c1)OCCCO2)c1cccs1	-53.7
Cc1ccc(NC(=O)c2ocnc2C)cc1Cl	-71.9
Cn1c(=O)c2c(nc(N3CCCCCC3)n2Cc2cccc3ccccc23)n(C)c1=O	2.9
CCOc1ccccc1-n1c(SCC(=O)Nc2ccc(CC)cc2)nc2n[nH]c(C)c2c1=N	83.9*
Cc1ccc2oc(=O)c3cnn(CC(=O)NCCCOC(C)C)c3c2c1	-3.6
CC(=O)Nc1cccc(NC(=O)c2cc3ccccc3o2)c1	-87.2
Cc1ccc2cc(C(c3nnnn3Cc3ccccc3)N3CCN(c4ccccc4)CC3)c(=O)[nH]c2c1 (centres undefined)	-5.4
COc1ccc(CC(=O)Nc2ccc(-c3nnc(-c4ccccc4)o3)cc2)cc1OC	76.7*
CS(=O)(=O)c1nc(-c2ccccc2)cc(C(F)(F)F)n1	51.8*
Nc1nonc1C(=O)NCCNCc1cc(Br)ccc1OCc1ccc(F)cc1	56.8*
N#C/C(=C\c1ccc(O)c(O)c1)C(=O)NCCCc1ccccc1	69.1*
O=C(NCCOc1ccccc1)c1ccc2c(c1)OCO2	59.2*
Cc1ccc2c(c1)NC(=O)C(CC(=O)NCCCN1CCN(c3cc(Cl)ccc3C)CC1)O2 (centres undefined)	13.1
COc1ccc(C2C=C(c3ccccc3)Nc3ncnn32)cc1 (centres undefined)	-6.4
CSCc1nnc(NC(=O)c2ccc(S(=O)(=O)N(CC(C)C)CC(C)C)cc2)o1	48.1*
Cc1cc(C(=O)Nc2sc3c(c2C#N)CCCC3)no1	-71.0
COc1ccc(CCNC(=O)c2nonc2N)cc1OC	0.9
CC1(C)CC(=O)C2=C(C1)Nc1ccccc1N=C2	-57.7
O=C1c2cccnc2C(O)N1Cc1ccco1 (centres undefined)	0.2
COc1ccc(C)cc1-n1nnnc1SCc1nc2ccccc2s1	-109.7
c1csc(CSc2nc3ccccc3s2)c1	-52.2
c1cnc2c(SCc3ccc(-c4nnco4)cc3)cccc2c1	-62.5
CCN(CC)CCCN1C(=O)C(O)=C(C(=O)c2cc3cccc(OC)c3o2)C1c1ccncc1 (centres undefined)	-12.5
Brc1ccc(-c2nc(-c3ccccc3)no2)o1	-62.6
Cc1ccc(C(=O)Nc2ncc(Cc3ccccc3)s2)o1	-61.0
SMILES	SF-1 inh
CCC1C(=O)n2nc(-c3ccccc3)cc2N=C1C (centres undefined)	-91.2
COc1cc(OC)c(N(C)C(=O)CCNC(=O)Cn2cnc3ccccc3c2=O)cc1Cl	27.2
CCSc1nnc(NC(=O)CSc2nc3c(c(=O)n2-c2ccccc2)SCC3)s1	3.3
O=C(CCC1CCCCC1)NCc1ccncc1	15.0
CN(c1ccc(C(=O)Nc2ccccc2C(F)(F)F)cc1)S(C)(=O)=O	-15.3
CCN(CCCNC(=O)c1c(C)cc(=O)oc1C)c1cccc(C)c1	19.0
CC1CC(C)CN(C(=O)CSc2nnc(-c3ccc(Cl)s3)o2)C1 (centres undefined)	5.1
CC(=O)c1sc(NC(=O)C2(F)C(F)(F)C(F)(F)C(F)(F)C(F)(F)C2(F)F)nc1C	92.6*
NS(=O)(=O)c1ccc(CCNC2CC(=O)N(Cc3ccccc3)C2=O)cc1 (centres undefined)	-7.2
O=c1cc(O)nc2n1CCCS2	-5.6
CC(=O)Nc1cccc(-c2nnc(-c3ccccc3)o2)c1	-50.6
CC(C)CNC(=O)CN(C1CCCCC1)S(=O)(=O)c1ccccc1	15.0
Cc1cc(C)n(-c2nc(NC(C)C)nc(NC(C)C)n2)n1	53.1*
COCCN(CCOC)S(=O)(=O)c1ccc(C(=O)Nc2nc(-c3ccncc3)cs2)cc1	5.1
Fc1ccc(-n2[nH]nnc2=S)cc1N1CCCC1	4.9
CCCc1nnc(NC(=O)CCC(=O)N2CCCCCC2)s1	7.7
COc1ccc(Nc2ncc3c(n2)CC(c2ccc(OC)cc2)CC3=O)cc1 (centres undefined)	9.7
Cc1ccc(-n2ncc3c(=O)n(CC(=O)NCc4ccco4)cnc32)cc1C	-12.2
CCC(=O)Nc1cccc(-c2nc3ccccc3c(=O)o2)c1	22.2
Cc1ccc2c(c1)C(N1CCCC1=O)CC(c1ccco1)N2 (centres undefined)	-57.7
COc1ccc(-c2nnc(NC(=O)c3ccc(S(=O)(=O)N4COCC4(C)C)cc3)o2)cc1	50.2*
CCOCC(=O)Nc1cccc(C(=O)OCC)c1	-9.0
CC(=O)Nc1ccc(C(=O)Nc2ccc(S(=O)(=O)N3CCCC3)cc2)cc1	10.6
Cc1nc2ccc(NC(=O)Cc3cccs3)cc2s1	-79.6
CC1CCCN(c2ccc(C(=O)NCC3CCCO3)cn2)C1 (centres undefined)	-57.5
SMILES	SF-1 inh
Cc1ccc(NC(=O)Cc2nn(C)c(=O)c3ccccc23)cc1F	80.3*
COc1ccccc1NC(=O)C1=C(C)Nc2nc(CCCO)nn2C1c1ccc2c(c1)OCO2 (centres undefined)	-11.5
O=C(Nc1nnc(C2CCCCC2)s1)c1ccco1	-70.3
O=C(NCc1ccc(F)cc1)c1noc2c1CCCC2	3.3
CCCN1C(=O)SC(CC(=O)Nc2ccc(Br)cc2)C1=O (centres undefined)	1.2
CCOC(=O)N1CCc2c(sc3c2C(=O)NC(c2ccc(-c4ccc(Cl)cc4)o2)N3)C1 (centres undefined)	-11.5

Screening data from PubChem BioAssay.
